Source: PubChem BioAssay (National Center for Advancing Translational Sciences (NCATS))
RORgamma inh: inhibitors of mouse ROR gamma transcriptional activity; Drosophila S2 Gal4-RORgamma UAS-luciferase reporter, 20 h; Potency, µM (series often up to 53.6 µM), without a hit: at the top dose activity change, negative = inhibition, usual class: inhibitors; P51450; 310,000 tested, 5.4% active; further: potency means the concentration at half of the fitted maximal effect; nearly all actives have a fitted effect of over 60% in size
Target sequence (P51450 whole entry, looked up, the tested form may be a part): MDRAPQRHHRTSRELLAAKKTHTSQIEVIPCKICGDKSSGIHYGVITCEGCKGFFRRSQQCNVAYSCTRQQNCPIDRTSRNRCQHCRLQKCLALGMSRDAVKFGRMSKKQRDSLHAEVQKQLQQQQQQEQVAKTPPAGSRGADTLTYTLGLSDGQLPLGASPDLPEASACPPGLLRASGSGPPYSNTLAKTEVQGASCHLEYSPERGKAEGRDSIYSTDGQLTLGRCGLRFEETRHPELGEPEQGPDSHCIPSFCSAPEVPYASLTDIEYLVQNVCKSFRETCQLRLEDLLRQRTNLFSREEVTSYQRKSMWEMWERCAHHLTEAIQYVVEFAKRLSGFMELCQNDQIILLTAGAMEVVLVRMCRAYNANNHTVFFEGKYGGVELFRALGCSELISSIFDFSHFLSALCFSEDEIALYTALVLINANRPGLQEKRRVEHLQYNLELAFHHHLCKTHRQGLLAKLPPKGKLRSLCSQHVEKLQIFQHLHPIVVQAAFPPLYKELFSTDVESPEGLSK
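Luciferase reporter read in Schneider cells carrying Gal4-RORγ (mouse) and UAS-Photinus luciferase; cells given compound 1 h before 700 uM copper sulfate induction, then incubated 20 h at ambient temperature.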
IL1B secr inh: blocks inflammasome-driven IL-1 beta release. THP-1 LPS/ATP IL-1B secretion, AlphaLISA, 16 h; stronger effect = lower value. activity change, % at 57.5 µM. 360,000 tested, 4.7% active; in the data active means activity change below about -50%; inconclusive means mostly about -30% to -49%
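Secreted IL-1B measured by AlphaLISA bead assay after 16 h compound exposure of THP-1 cells; compounds (final up to 57.5 uM) added 1 h before LPS (250 ng/mL) and ATP (1.25 mM) stimulation; lower signal means less secretion.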
TDP1 cell noCPT: qHTS for Inhibitors of human tyrosyl-DNA phosphodiesterase 1 (TDP1): qHTS in cells in absence of CPT. DT40 Tdp1-/- hTDP1 cells, no CPT, ATP luminescence, 48 h. 420,000 tested, 15% active. AID 686978, 2013. Potency, µM (titrated, usually from 46.2 µM), without a hit: at the highest dose activity change, negative = growth inhibition, most hits filed as inhibitors; further: potency means the concentration at half of the fitted maximal effect; nearly all actives have a fitted effect of over 55% in size
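Seeded 400 DT40-hTDP1 cells/well (vehicle DMSO, no 20 nM CPT); pinned compounds; ≥48 hr at 37 °C; CellTiter-Glo luminescence as viability measure.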
LDHA inh: blocks human lactate dehydrogenase A | P00338 | purified LDHA, NADH/diaphorase-resazurin fluorescence; stronger effect = lower value | activity change, % (values are at about 110 or 230 µM) | 480,000 tested, 0.15% active; in the data active means activity change below about -30%; inconclusive means mostly about -25% to -30%;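 further: plate controls were DMSO wells for no effect and wells without enzyme for full effect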
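Enzyme activity of human lactate dehydrogenase 5 (2 nM; 0.06 mM NADH, 0.2 mM pyruvate, 5 min, RT) is measured via a resazurin/diaphorase fluorescence readout of residual NADH.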
VP16 counter: Gal4-VP16 reporter inhibition counter-screen. Drosophila S2 Gal4-VP16 UAS-luciferase, luminescence, 20 h. Potency, µM (top dose mostly 53.6 µM), for the others: top-dose activity, negative = inhibition, actives largely listed as inhibitors. 310,000 tested, 3.5% active. AID 2546;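 further: Gal4-VP16 expression switched on by copper sulfate through the metallothionein promoter; potency means the concentration at half of the fitted maximal effect; nearly all actives have a fitted effect of over 50% in size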
TDP1 cell CPT: DT40-hTDP1 cell growth loss with CPT; chicken DT40 Tdp1-/-;hTDP1 cells + 20 nM CPT, ATP luminescence, 48 h; Potency, µM (top dose mostly 46.2 µM), inactives show top-dose activity change, negative = growth inhibition, usual class: inhibitors; 420,000 tested, 12% active; AID 686979; further: potency means the concentration at half of the fitted maximal effect; nearly all actives have a fitted effect of over 55% in size
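Chicken DT40 Tdp1-/- cells stably complemented with human TDP1 were seeded at 400 cells/well in medium containing 20 nM camptothecin, exposed to pin-transferred compounds, and grown at 37 °C for at least 48 hr. Viability was read as ATP luminescence.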
Starred values were filed as active, the others as inactive; ? = inconclusive; nt = no result shown; [ ] = remark or other dose. In the library only some 18% were active in any assay of this set; here they are far more common. Unless noted, the call rests on the fitted dose curve; in most records, active means well fitted curve in the direction sought with a large enough effect; inconclusive means small, poorly fitted or top-dose-only effect, or another doubt; inactive means no such curve, though single readings can be large; an effect the other way counts as inactive or inconclusive. Unless noted, on the % scale 0 is the no-effect control and ±100 the full control effect.

SMILES	RORgamma inh	IL1B secr inh	TDP1 cell noCPT	LDHA inh	VP16 counter	TDP1 cell CPT
COc1cc(NC(=S)NCc2ccco2)cc(OC)c1OC	11.2µM*	26.6	9.2%	-0.1	20µM*	-2.5%
COCc1cnc2c(c1SCc1cc(OC)cc(OC)c1)c(=O)n(C)c(=O)n2C	nt	nt	nt	7.8	nt	nt
CCC(C)[C@@H](N)C(=O)N/N=C/c1ccc2ncccc2c1 (stereo partly specified)	-12.0%	13.1	13µM*	-1.8	?	4.3%
COc1ccccc1NC(=O)c1nc(SCc2ccc(F)cc2)ncc1Cl	nt	nt	-9.9%	-2.8	nt	-20.1%
CC(C)C(=O)N1CCN(c2ccc(NC(=O)c3ccc([N+](=O)[O-])o3)cc2Cl)CC1	?	-105.0*	2.06µM*	5.1	4.8%[10 µM]	1.16µM*
COc1cc(CNc2ccc3[nH]c(=O)[nH]c3c2)cc(Br)c1OCc1ccccc1F	-22.4%	-60.2*	20.6µM*	-0.3	-23.9%	10.3µM*
CCCOc1ccc(C(=O)NNC(=S)NC(=O)c2ccccc2[N+](=O)[O-])cc1	17.8µM*	52.5	10.3µM*	2.6	20µM*	10.3µM*
Nc1nc(=S)c2ncn(C3OC(CO)C(O)C3O)c2[nH]1 (stereo unspecified)	-2.1%	13.7	8.2µM*	2.7	3.9%	4.11µM*
CCOC(=O)c1ccc(OS(=O)(=O)c2ccccc2)c(OC)c1	3.2%	7.7	?	-4.7	13.6%	20.6µM*
CCOc1ccccc1N(C(=O)c1ccccc1Cl)C1=NC(C)(C)CS1	17.8µM*	-7.5	?	-0.6	5.5%	-26.5%
Nc1ccn(C2OC(CO)C(O)C2F)c(=O)n1 (stereo unspecified)	nt	13.0	2.06µM*	-6.2	nt	1.3µM*
NNC(=O)c1oc2nc(-c3ccco3)cc(-c3ccco3)c2c1N	-7.7%	-53.3*	?	5.6	-18.1%	?
NC1=NC[C@@H](Cc2ccc(O)cc2)N1CCc1cccc(F)c1	-8.6%	0.0	-52.2%	5.3	-3.4%	?
C=CCC[C@H](Cc1ccc(F)cc1)C(=O)OC[C@@H](Cc1c[nH]c2ccccc12)NC(=O)[C@H](CC=C)CC(=O)NCCO	nt	0.0	16.4µM*	1.4	nt	20.6µM*
CCOC(=O)Nc1ccc2c(c1)C(=NO)c1ccccc1-2	nt	-75.2*	20.6µM*	1.4	nt	18.4µM*
Cc1cccc(S(=O)(=O)Nc2ccc(-c3nc4ccc(C)cc4s3)cc2)c1	5.62µM*	-12.1	29.1µM*	-3.9	-25.3%	?
CC1CCc2c(sc3ncnc(N4CCS(=O)CC4)c23)C1 (stereo unspecified)	nt	nt	nt	12.8	nt	nt
O=C(COc1ccc(F)cc1Cl)N(Cc1nnc(-c2ccccc2Cl)o1)C1CC1	nt	-11.0	16.4µM*	-3.3	nt	-29.2%
CCC1=Nc2cc(C(=O)NCCCOC(C)C)ccc2Sc2ccccc21	-0.7%	11.9	?	-4.1	8.9%	?
CCOc1ccc(CNC(=O)CCCn2c(=O)c3cccn3c3ccc(F)cc32)cc1	nt	nt	11.6µM*	-0.9	nt	?
CC(C)OC(=O)C(=O)NNc1ccccc1	-6.9%	18.5	-17.0%	0.8	-6.9%	-1.3%
Cc1cnc(NC(=O)Cc2ccccc2F)s1	-29.6%	-13.9	20.6µM*	-4.7	5.0%	7.31µM*
CCOC(=O)CS(=O)(=O)c1nc(-c2ccccc2)cc(C(F)(F)F)n1	2.82µM*	-125.4*	1.64µM*	-4.5	5.01µM*	0.651µM*
O=C(NC1CCCC1)C(c1ccncc1)N(Cc1ccccc1)C(=O)c1ccc(-c2ccccc2)[nH]1 (stereo unspecified)	-42.1%[10 µM]	-79.2*	16.4µM*	1.0	?	20.6µM*
Cc1ccc2nc(-c3ccc(C)o3)c(NC3CCCC3)n2c1	nt	nt	12.6µM*	-3.0	nt	11.2µM*
SMILES	RORgamma inh	IL1B secr inh	TDP1 cell noCPT	LDHA inh	VP16 counter	TDP1 cell CPT
CN1C(=O)CC(c2cn(Cc3ccccc3)c3ccccc23)C1=O (stereo unspecified)	43.9%	38.2	-5.9%	2.5	-5.0%	-0.1%
CCOC(=O)c1ccccc1NC(=O)CN1CCCN(Cc2cccc(OC)c2)S1(=O)=O	nt	nt	nt	3.0	nt	nt
C[C@@H](c1ccccc1)N1C[C@@H](COCc2ccccc2)Oc2cc(N3CC[C@H](N(C)C)C3)ccc2S1(=O)=O	nt	0.1	-14.2%	-5.5	nt	-20.9%
CC(NC(=O)c1ccc(Cl)o1)c1ccc(S(N)(=O)=O)cc1 (stereo unspecified)	nt	nt	nt	-17.1	nt	nt
Cc1ccc(CC(=O)Nc2cccc([N+](=O)[O-])c2)cc1	?	-3.0	?	-2.5	-13.5%	-22.7%
Cc1oc2cc(OCC(=O)NCc3ccco3)ccc2c(=O)c1Oc1ccccc1Br	nt	nt	nt	-2.9	nt	nt
CN(C)CCCN=Cc1c(O)n(Cc2ccccc2)c(=O)c2ccccc12	-19.7%	?	6.8%	0.7	2.3%	?
Cc1ccc(NC(=O)Cn2c(C)nc3c(sc4ccccc43)c2=O)cc1F	nt	nt	nt	-1.0	nt	nt
CCCNC(=O)C(=O)NCc1n[nH]c(=O)c2ccccc12	nt	nt	nt	12.7	nt	nt
COCCOc1nc2c(c(=O)n(C)c(=O)n2C)n1Cc1cccc(OC)c1	?	-16.6	7.31µM*	-2.7	?	8.2µM*
CCC(=O)c1ccc(N2CCN(C(=O)c3ccccc3F)CC2)c(F)c1	19.2%	0.0	20.6µM*	-6.5	-13.9%[10 µM]	10.3µM*
CC(C)C(=O)Nc1ccc(C(=O)CSc2nnc(C3CC3)n2Cc2ccccc2)cc1	nt	nt	nt	-13.1	nt	nt
Cc1ccc(-c2nn3c(C)nnc3s2)cc1NCc1c(F)cccc1Cl	?	-20.7	18.4µM*	-7.7	0.2%	18.4µM*
O=C(Nc1cccs1)Nc1ccc(F)cc1F	18.3%	-11.4	14.6µM*	-6.4	14.9%	23.1µM*
Cc1cc(C)n2nc(C(F)(F)F)c(-c3ccccc3)c2n1	?	43.6	-2.0%	1.7	2.9%	-11.0%
O=C(Cc1c(F)cccc1Cl)Nc1ccccc1N1CCCCC1	13.3%	15.3	?	-0.3	4.0%	16.4µM*
CCCCCn1c(CN2CCN(C)CC2)nc2c1c(=O)n(C)c(=O)n2C	-8.4%	-9.8	-10.2%	-6.3	-0.9%	-2.1%
CCC1CCCCN1Cc1nc2c(c(=O)n(C)c(=O)n2C)n1CC(C)C (stereo unspecified)	2.5%	22.5	?	2.6	-2.7%	?
CCN(CC)c1sc(S(=O)(=O)CC)nc1S(=O)(=O)c1ccc(C)cc1	nt	nt	nt	3.2	nt	nt
CSc1ccc(CSCC(=O)N2CCN(S(=O)(=O)c3ccc(C)cc3C)CC2)cc1	nt	-29.1	?	-1.7	nt	25.9µM*
CN1CCN(C(=O)C2=C[C@H](c3coc4ccccc4c3=O)C[C@H](OCCCCO)O2)CC1	-15.9%	0.4	-3.8%	-9.7	1.9%	4.8%
